Our source for the binding signal values is PMC7862700, “An all-to-all approach to the identification of sequence-specific readers for epigenetic DNA modifications on cytosine”.

Common to all, as to assay: DAPPL (digital affinity profiling via proximity ligation, sequencing); 10 mM Tris-HCl pH 7.5, 50 mM NaCl, 1 mM DTT, 4% glycerol, room temperature, 30 min; GST-TFs on glutathione beads, 16-mer random dsDNA library, 0.1% formaldehyde crosslink after washing; high values mean tight binding
Common to all, as to conditions: protein: recombinant; tags: N-terminal GST; dsDNA, one strand shown

One experiment deals with T1, ELK1 (Homo sapiens, UniProt P19419 1-428).
T1 sequence: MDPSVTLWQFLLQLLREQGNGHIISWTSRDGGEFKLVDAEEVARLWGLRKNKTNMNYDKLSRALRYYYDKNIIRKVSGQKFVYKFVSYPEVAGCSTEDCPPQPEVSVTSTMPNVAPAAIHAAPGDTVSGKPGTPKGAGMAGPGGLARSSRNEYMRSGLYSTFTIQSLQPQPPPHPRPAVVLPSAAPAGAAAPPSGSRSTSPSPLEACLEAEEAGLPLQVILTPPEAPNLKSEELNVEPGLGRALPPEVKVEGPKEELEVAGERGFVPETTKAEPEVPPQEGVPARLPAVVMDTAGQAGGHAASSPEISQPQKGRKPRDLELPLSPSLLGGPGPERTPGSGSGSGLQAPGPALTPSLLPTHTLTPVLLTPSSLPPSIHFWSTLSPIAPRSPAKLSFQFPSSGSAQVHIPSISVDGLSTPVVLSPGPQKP
An outline of the steps: (§1)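 A tag-only sample was pooled with DNA-barcoded human transcription factors that had been expressed in yeast as GST fusions and captured on glutathione beads. The pools were incubated for 30 min at room temperature with 200 nmole of a random double-stranded 16-mer DNA library in Tris/NaCl/DTT/glycerol buffer, then washed, crosslinked with 0.1% formaldehyde, proximity-ligated (BsaI/T4 ligase, 1 h, 37 °C), PCR-amplified and sequenced on an Illumina NextSeq500. Binding signal is each hexamer's read frequency for a factor divided by its frequency for the tag-only sample.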

For a further experiment, the target named is T2, GABPA (Homo sapiens, UniProt Q06546 1-454).
T2 sequence: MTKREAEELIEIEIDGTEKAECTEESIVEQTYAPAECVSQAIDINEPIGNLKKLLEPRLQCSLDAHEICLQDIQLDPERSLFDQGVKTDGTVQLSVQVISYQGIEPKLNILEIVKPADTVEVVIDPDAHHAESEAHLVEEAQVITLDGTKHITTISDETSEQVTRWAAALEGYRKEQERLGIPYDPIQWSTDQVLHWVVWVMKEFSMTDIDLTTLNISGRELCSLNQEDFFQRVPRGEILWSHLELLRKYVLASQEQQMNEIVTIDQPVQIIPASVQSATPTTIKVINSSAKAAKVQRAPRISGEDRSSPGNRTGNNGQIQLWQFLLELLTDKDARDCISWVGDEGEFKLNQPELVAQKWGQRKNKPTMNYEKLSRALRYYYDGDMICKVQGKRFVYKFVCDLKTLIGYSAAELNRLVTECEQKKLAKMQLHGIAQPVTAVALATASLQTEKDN
An outline of the steps: as §1

The target in another experiment is T3, ERG (Homo sapiens, UniProt P11308 1-479).
T3 sequence: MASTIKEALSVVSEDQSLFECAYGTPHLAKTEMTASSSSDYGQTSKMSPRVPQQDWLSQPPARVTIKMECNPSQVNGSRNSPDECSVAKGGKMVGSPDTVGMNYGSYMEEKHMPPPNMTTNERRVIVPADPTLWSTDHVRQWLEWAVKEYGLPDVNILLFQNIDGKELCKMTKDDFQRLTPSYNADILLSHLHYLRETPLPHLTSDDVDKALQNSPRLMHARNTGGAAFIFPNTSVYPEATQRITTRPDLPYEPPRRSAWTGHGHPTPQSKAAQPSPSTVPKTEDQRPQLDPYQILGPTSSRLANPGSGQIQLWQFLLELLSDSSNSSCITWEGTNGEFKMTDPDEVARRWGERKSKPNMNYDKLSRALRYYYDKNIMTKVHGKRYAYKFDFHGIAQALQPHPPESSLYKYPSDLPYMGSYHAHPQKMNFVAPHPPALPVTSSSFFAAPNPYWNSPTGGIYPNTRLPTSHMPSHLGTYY
The procedure, abridged:
as §1

In the next experiment the target is ELF1 (Homo sapiens, UniProt P32519 1-619). An outline of the steps: as §1
The target in another experiment is T4, EHF (Homo sapiens, UniProt Q9NZC4 1-300).
T4 sequence: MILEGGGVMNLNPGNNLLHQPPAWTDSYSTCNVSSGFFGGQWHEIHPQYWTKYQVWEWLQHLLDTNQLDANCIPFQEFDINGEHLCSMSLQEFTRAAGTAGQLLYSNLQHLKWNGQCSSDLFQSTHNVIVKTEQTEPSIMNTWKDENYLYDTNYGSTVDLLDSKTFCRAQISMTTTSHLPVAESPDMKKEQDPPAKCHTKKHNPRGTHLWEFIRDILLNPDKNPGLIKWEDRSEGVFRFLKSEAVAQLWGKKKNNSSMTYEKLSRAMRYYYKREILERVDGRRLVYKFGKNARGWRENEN
The procedure, abridged: as §1

Another experiment has as its target SPIB (Homo sapiens, UniProt Q01892 1-262). The procedure, abridged: as §1
For another experiment, the target named is T5, ELK3 (Homo sapiens, UniProt P41970 1-407).
T5 sequence: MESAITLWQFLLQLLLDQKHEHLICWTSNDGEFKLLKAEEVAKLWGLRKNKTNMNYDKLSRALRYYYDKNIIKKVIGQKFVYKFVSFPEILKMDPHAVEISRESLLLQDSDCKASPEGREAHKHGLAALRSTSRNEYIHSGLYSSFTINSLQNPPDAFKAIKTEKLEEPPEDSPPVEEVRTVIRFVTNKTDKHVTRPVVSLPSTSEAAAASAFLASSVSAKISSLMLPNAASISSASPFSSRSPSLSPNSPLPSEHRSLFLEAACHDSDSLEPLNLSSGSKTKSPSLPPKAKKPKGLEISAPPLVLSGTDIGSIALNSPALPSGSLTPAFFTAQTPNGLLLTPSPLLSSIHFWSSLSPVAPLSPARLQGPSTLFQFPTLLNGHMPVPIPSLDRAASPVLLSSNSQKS
An outline of the steps: as §1

In another experiment the target is ETV5 (Homo sapiens, UniProt P41161 1-510). The procedure, abridged: as §1
In a further experiment the target is T6, SPIC (Homo sapiens, UniProt Q8N5J4 1-248).
T6 sequence: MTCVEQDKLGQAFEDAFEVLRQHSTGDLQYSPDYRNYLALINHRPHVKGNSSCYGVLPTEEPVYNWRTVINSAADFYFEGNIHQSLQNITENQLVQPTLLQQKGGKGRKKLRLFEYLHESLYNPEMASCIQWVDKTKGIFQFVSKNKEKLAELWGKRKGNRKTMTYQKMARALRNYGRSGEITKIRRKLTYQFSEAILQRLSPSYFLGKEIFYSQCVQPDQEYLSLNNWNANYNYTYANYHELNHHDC
The procedure, abridged: as §1

In another experiment the target is ELF4 (Homo sapiens, UniProt Q99607 1-663). The procedure, abridged: as §1
ELF4, sequence (Q99607 whole entry): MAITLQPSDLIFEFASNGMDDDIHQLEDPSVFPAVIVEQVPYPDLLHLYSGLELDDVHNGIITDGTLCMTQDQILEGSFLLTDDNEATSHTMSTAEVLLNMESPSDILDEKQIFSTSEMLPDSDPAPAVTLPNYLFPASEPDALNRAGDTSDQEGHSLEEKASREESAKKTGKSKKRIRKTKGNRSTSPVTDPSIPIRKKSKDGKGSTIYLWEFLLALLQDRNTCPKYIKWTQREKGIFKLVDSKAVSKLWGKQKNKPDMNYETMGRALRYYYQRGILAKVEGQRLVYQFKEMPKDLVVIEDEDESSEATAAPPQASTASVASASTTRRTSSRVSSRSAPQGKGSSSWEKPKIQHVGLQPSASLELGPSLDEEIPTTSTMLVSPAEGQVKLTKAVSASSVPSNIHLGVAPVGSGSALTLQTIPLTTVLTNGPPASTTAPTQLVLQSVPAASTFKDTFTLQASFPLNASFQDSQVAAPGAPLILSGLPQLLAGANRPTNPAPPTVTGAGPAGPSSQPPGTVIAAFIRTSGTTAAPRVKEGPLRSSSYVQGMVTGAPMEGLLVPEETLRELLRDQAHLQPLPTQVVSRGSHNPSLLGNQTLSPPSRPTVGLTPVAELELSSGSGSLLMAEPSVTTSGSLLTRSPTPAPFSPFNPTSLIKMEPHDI

SPIB, sequence (Q01892 whole entry): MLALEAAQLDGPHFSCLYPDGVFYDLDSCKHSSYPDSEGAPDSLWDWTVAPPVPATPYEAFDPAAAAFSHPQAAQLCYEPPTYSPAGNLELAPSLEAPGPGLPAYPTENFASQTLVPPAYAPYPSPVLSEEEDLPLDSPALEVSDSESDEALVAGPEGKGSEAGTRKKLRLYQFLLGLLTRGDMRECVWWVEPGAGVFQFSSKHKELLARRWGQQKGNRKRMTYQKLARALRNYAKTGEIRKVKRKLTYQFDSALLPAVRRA
ELF1, sequence (P32519 whole entry): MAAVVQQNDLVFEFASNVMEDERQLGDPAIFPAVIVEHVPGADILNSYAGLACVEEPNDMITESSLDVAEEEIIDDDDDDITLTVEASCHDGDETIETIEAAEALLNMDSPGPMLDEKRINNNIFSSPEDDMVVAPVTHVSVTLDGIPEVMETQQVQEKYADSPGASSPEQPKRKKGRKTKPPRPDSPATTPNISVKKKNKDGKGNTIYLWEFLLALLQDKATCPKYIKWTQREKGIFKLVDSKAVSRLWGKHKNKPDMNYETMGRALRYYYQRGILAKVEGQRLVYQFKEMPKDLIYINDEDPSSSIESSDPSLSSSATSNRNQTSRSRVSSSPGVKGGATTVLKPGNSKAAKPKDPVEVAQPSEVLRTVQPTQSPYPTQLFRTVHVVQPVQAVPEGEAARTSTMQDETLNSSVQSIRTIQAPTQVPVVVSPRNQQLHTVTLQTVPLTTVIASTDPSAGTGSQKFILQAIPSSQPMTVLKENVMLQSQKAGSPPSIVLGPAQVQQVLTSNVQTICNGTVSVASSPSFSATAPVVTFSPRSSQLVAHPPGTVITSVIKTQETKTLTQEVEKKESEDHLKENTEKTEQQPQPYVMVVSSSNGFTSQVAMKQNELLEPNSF
ETV5, sequence (P41161 whole entry): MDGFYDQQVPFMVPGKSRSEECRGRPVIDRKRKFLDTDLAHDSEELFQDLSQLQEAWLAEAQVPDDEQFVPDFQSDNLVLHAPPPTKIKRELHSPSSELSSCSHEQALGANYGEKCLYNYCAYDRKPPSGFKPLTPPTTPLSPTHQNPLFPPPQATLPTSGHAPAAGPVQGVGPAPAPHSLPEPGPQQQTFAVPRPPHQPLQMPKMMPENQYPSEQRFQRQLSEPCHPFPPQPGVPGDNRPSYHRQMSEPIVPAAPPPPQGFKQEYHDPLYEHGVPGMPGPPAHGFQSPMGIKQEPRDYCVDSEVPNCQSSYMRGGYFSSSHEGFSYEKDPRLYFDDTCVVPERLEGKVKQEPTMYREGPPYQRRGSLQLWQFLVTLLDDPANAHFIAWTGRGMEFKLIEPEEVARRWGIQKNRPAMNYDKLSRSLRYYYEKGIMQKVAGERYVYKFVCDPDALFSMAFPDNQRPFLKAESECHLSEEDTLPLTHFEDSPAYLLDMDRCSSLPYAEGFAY

As for CACAGC, the binding signal in the experiment with ELK1 was 1.09 fold enrichment (6-mer frequency, TF over GST control); in the experiment with GABPA, 1.02 fold enrichment (6-mer frequency, TF over GST control); in the experiment with ERG, 1.03 fold enrichment (6-mer frequency, TF over GST control); in the experiment with ELF1, 1.11 fold enrichment (6-mer frequency, TF over GST control); with EHF, 1.02 fold enrichment (6-mer frequency, TF over GST control); with SPIB it was 1.05 fold enrichment (6-mer frequency, TF over GST control). The binding signal is 1.07 fold enrichment (6-mer frequency, TF over GST control) with ELK3; 1.01 fold enrichment (6-mer frequency, TF over GST control) with ETV5; 1.1 fold enrichment (6-mer frequency, TF over GST control) with SPIC; 1.08 fold enrichment (6-mer frequency, TF over GST control) in the experiment with ELF4.
